Source: PubChem BioAssay (NCI)
Compounds without any hit were thinned out: in the full panel of roughly 83,000, 20% have a hit.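 A percent growth of 40 corresponds to 60% growth inhibition; 0 means no net growth; -100 means all cells died. Active threshold: below 10.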 Unmarked numbers belong to inactive results. The source made the active and inactive calls.

System: MDA-MB-468 breast
Test: NCI-60 one-dose screen, 48 h (100 = growth as untreated, 0 = no growth, -100 = all killed)
Settings: 10 µM unless noted

Row | SMILES | growth
1 | FC(F)(F)c1cn(CCN2CCOCC2)c2ncnc(Cl)c12 | 9.54% (active)
2 | O=C(CSc1nc2c(n1Nc1ccccc1)-c1ccccc1SC2)Nc1nc(-c2ccc(Cl)cc2)cs1 | 59.1%
3 | CC(=O)N1CCN(c2ccc(OCC3CO[C@](Cn4ccnc4)(c4ccc(Cl)cc4Cl)O3)cc2)CC1 (stereo not given in full) | 26.5%
4 | COc1cc(OC)cc(C(=O)Nc2cccc(C#Cc3cccc4[nH]nc(N)c34)c2)c1 | 31.8%
5 | Nc1ccc2c(c1Br)Cc1ccccc1-2 | 111%
6 | CN(C)CCNc1nc2ccccc2c2c(=O)c3ccccc3sc12 | -23.6% (active)
7 | Oc1c(Cl)c2ccccc2c2ccccc12 | 112%
8 | Fc1ccc(-c2nn3c(-c4cc(C(F)(F)F)cc(C(F)(F)F)c4)nnc3s2)cc1 | 25.5%
9 | COC1OCC(OS(=O)(=O)c2ccc(C)cc2)C(OC(=O)c2ccccc2)C1OC(=O)c1ccccc1 (stereo not given) | 13%
10 | COc1cccc2c1C=CC1(O2)Oc2cccc(OC)c2C=C1C (stereo not given) | 39.5%
11 | Oc1c(C(Nc2ccccn2)c2cccc(Oc3ccccc3)c2)ccc2cccnc12 (stereo not given) | -79.2% (active)
12 | Cn1c(COC(=O)N2CCCCC2)nc2c(N3CCOCC3)nc(-c3ccccc3)nc21 | -61.7% (active)
13 | CCc1ccc(Nc2ncnc3c2cnn3-c2cccc(Br)c2)cc1 | 91%
14 | O=C(Nc1ccc(CN2CCc3nc4cc(O)c(O)cc4cc32)cc1)c1ccc(Cl)c(Cl)c1 | 97.4%
15 | CC(C)C1=NOC(=O)C1=Cc1cn(-c2ccccc2)nc1-c1ccc(F)cc1 | 73.4%
